Several values for one entry are separate records, joined by “and”; a condition that tells them apart may be missing. Equal values may be shown once. Records with an inconclusive call do not appear. Unmarked numbers belong to inactive results. Activity calls are given as the source filed them. Unless noted, calls come from the whole dose curve; as a rule, active = well fitted curve in the direction sought with a large enough effect in the repeat runs; inconclusive = weak or mixed curves; inactive = no such curve, though single readings can be large; an effect the other way counts as inactive or inconclusive.

Experiment [1] can be described thus: qHTS assay to identify small molecule antagonists of the estrogen related receptor (ERR) signaling pathway from Tox21 library - cell viability counter screen (AID 1224834). Note: nearly all actives have a fitted effect of over 30% in size. Note: potency is the fitted concentration of half-maximal effect. In outline: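 In this quantitative HTS format, ERR cells receive compounds in DMSO and are incubated for 17.5 h at 37 C. Live-cell protease activity is then detected with CellTiter-Fluor.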

For experiment [2], the target named is Luciferin 4-monooxygenase (Photinus pyralis) (UniProt P08659). The experiment can be described thus: qHTS assay to identify small molecule inhibitors of firefly luciferase (AID 1224835). For activity change, negative = inhibition: series mostly up to about 120 µM; % is set by controls: 0 for no effect and ±100 for the full control effect. Note: nearly all actives have a fitted effect of over 25% in size. Note: potency is the fitted concentration of half-maximal effect. In outline: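 Biochemical qHTS: compounds run as interplate titrations against purified firefly enzyme, with D-luciferin and ATP each at its KM concentration. Light output recorded by CCD imaging.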
Sequence of Luciferin 4-monooxygenase (Photinus pyralis) (P08659 whole entry, looked up): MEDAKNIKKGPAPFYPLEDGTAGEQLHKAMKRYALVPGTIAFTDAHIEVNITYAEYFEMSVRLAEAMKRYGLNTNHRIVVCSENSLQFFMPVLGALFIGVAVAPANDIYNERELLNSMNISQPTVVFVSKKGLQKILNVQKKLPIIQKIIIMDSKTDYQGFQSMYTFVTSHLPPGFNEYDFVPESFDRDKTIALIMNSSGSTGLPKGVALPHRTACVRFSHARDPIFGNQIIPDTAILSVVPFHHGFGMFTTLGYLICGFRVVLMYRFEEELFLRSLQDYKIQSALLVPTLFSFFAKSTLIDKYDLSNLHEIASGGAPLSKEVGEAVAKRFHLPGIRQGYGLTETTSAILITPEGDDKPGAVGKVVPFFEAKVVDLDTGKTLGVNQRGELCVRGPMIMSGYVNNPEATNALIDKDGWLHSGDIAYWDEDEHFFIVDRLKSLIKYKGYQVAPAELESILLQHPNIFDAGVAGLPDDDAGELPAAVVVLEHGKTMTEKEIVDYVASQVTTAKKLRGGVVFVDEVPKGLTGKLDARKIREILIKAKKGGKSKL
On the technique in general: Quantitative high-throughput screening tests each substance at several concentrations.

Experiment [3] is described as follows: qHTS assay to identify small molecule antagonists of the constitutive androstane receptor (CAR) signaling pathway - cell viability counter screen (AID 1224837). Note: nearly all actives have a fitted effect of over 45% in size. Note: potency is the fitted concentration of half-maximal effect. A digest of the protocol: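 In quantitative HTS format, compounds at 15 concentrations were applied to HepG2 cells double-transfected with hCAR and CYP2B6-2.2kb under 50 nM CITCO stimulation; live-cell protease activity was read after 23 hr via CellTiter-Fluor.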

Experiment [4] can be described thus: qHTS assay to identify small molecule antagonists of the estrogen related receptor signaling pathway with the pleiotropic PPARgamma coactivator (PGC) from Tox21 10K library - cell viability counter screen (AID 1224840; active = well fitted cell-killing curve with a large enough effect in the repeat runs, not every such curve was filed as active; note: nearly all actives have a fitted effect of over 40% in size; note: potency is the fitted concentration of half-maximal effect). In outline:
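Viability counter screen, PGC/ERR cells: 17.5 h compound exposure at 37 C, CellTiter-Fluor fluorescence endpoint.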

The nature of experiment [5]: qHTS assay to identify small molecule antagonists of the estrogen related receptor signaling pathway with the pleiotropic PPARgamma coactivator (PGC) from Tox21 10K library (AID 1224841; call rule not given here; note: actives are mostly falling curves and most rising ones were filed inactive; nearly all actives have a fitted effect of over 50% in size; note: potency is the fitted concentration of half-maximal effect; for activity, negative = inhibition: series mostly up to about 92 µM; % is set by controls: 0 for no effect and ±100 for the full control effect). In outline:
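In the PGC/ERR line, DMSO solutions of test chemicals are pin-delivered to 2,000 cells/well six hours after dispensing. Following eighteen hours' incubation, One-Glo reagent is added and luminescence recorded.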

Experiment [6] in a line: qHTS assay to identify small molecule agonists of the estrogen related receptor signaling pathway with the pleiotropic PPARgamma coactivator (PGC) from Tox21 10K library (AID 1224842). Note: % is set by controls: 0 for no effect and ±100 for the full control effect; nearly all actives have a fitted effect of over 15% in size. In outline:
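PGC/ERR reporter cell line, 2,000 cells per well, incubated 6 h at 37 C before 23 nL compound in DMSO was added. After 18 h at 37 C, One-Glo luminescence read following 30 min at room temperature.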

In experiment [7] the target is Thyrotropin receptor (Homo sapiens) (UniProt P16473). Briefly: qHTS assay to identify small molecule agonists of the thyroid stimulating hormone receptor (TSHR) signaling pathway (AID 1224843; calls by dose curve; note: nearly all actives have a fitted effect of over 45% in size; note: potency is the fitted concentration of half-maximal effect; for activation: % is set by controls: 0 for no effect and ±100 for the full control effect). A digest of the protocol:
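HEK293/TSHR, 800 cells/well; cpd 30 min RT; add cAMP-d2 + anti-cAMP-cryptate, 1 h RT; fluorescence read on plate reader. 15-pt titration, n=3.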

Experiment [8] is described as follows: qHTS assay to identify small molecule agonists of the constitutive androstane receptor (CAR) signaling pathway - cell viability counter screen (AID 1224836). Note: potency is the fitted concentration of half-maximal effect; nearly all actives have a fitted effect of over 45% in size. In outline:
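Multiplexed viability check: HepG2-CYP2B6-hCAR cells, 15-point compound dosing, 0.75 uM PK11195 final, 23 h at 37 C, CellTiter-Fluor fluorescence.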

For experiment [9], the target named is Nuclear receptor subfamily 1 group I member 3 (Homo sapiens) (UniProt Q14994). Briefly: qHTS assay to identify small molecule antagonists of the constitutive androstane receptor (CAR) signaling pathway (AID 1224838). For activity, negative = inhibition: % is set by controls: 0 for no effect and ±100 for the full control effect. Note: nearly all actives have a fitted effect of over 40% in size. Note: potency is the fitted concentration of half-maximal effect. In outline: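 CITCO-stimulated (50 nM final) HepG2 cells stably transfected with hCAR and CYP2B6-2.2kb luciferase were exposed to compounds at 15 concentrations for 24 h at 37 C/5% CO2. A luciferase reagent was added and luminescence recorded after 30 min.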
Sequence of Nuclear receptor subfamily 1 group I member 3 (Homo sapiens) (Q14994 whole entry, looked up): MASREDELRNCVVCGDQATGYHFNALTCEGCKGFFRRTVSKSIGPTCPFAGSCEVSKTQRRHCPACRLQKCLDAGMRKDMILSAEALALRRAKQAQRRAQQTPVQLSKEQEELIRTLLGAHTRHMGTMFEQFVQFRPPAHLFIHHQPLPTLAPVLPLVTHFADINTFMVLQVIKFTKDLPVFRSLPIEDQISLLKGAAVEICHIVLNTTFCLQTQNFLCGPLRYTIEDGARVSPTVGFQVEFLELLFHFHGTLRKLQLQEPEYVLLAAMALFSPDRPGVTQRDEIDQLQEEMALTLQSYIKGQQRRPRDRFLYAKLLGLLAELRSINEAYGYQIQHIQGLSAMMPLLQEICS

Experiment [10] has the same target. Briefly: qHTS assay to identify small molecule agonists of the constitutive androstane receptor (CAR) signaling pathway (AID 1224839). Note: nearly all actives have a fitted effect of over 15% in size. Note: potency is the fitted concentration of half-maximal effect. A digest of the protocol: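 Using human hepatoma HepG2 cells engineered with hCAR and a CYP2B6-2.2kb reporter, 15-concentration compound series were incubated 24 h alongside PK11195 at 0.75 uM final, with luminescence quantified afterwards.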

Sequence of Thyrotropin receptor (Homo sapiens) (P16473 whole entry, looked up): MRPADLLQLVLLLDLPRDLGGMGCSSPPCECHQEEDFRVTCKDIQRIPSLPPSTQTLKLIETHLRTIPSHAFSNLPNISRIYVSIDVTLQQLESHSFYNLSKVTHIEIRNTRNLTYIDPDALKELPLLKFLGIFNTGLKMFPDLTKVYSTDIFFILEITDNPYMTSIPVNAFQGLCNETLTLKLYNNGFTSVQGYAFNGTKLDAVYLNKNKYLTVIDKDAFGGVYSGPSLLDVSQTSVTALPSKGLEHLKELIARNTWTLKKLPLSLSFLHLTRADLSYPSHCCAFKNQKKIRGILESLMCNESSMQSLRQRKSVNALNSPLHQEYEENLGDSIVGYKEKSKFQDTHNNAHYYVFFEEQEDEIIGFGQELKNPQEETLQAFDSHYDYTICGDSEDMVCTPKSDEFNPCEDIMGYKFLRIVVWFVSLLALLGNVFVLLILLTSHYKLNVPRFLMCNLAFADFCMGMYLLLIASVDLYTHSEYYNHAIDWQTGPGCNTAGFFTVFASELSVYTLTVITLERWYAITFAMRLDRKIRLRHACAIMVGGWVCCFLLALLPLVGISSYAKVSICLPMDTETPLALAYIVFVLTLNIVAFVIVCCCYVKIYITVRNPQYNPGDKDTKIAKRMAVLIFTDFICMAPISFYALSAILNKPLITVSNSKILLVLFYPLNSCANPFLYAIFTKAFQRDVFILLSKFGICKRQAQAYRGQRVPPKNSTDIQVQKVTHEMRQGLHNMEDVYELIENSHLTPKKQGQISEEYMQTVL

As for `Cc1cc(N)c(S(=O)(=O)O)cc1Cl`, the Potency entry in experiment [1], in [2], in [3], in experiment [4], in experiment [5] and in [6] was “inactive” each time. In addition, the Potency result in experiment [7] was “inactive”.

As to `O=c1cc(-c2ccc(O)cc2)oc2cc(O)cc(O)c12`, the Potency in experiment [1] was 49.2 µM (active) and 30.6 µM (active); in experiment [2], 10.2 µM (active) and 7.96 µM (active); in experiment [8], 55.2 µM (active); in experiment [10] it was 24.7 µM (active) and 61.1 µM (active). Further, the Potency entry in experiment [9] and in [7] was “inactive” each time.

As for `C/C=C1/C(=O)C[C@H]2[C@@H]3CCC4=CC(=O)CC[C@]4(C)[C@H]3CC[C@]12C`, the Potency in experiment [1] is 60.9 µM (active); in experiment [10], 8.61 µM (active). For the same compound, the Potency entry in [2] and in experiment [9] was “inactive” in each case.

For the compound `O=C1c2c(O)ccc(Nc3ccc(CCO)cc3)c2C(=O)c2c([N+](=O)[O-])ccc(O)c21`, the Potency is 38.6 µM (active) in [1], 17.8 µM (active) in experiment [2] and 27.3 µM (active) in [10]. The Potency entry in experiment [9] was “inactive”.

For `COc1cc(-c2nc(NC(=O)c3cc4cc(C)cc(C)c4n3CC(=O)O)sc2CCC2CCCCC2)c(OC)cc1Cl`, the Potency in experiment [1] was 49.9 µM (active); in experiment [4], 39.7 µM (active). Besides, the Potency result in experiment [2], in [10], in [6] and in [7] was “inactive” throughout.

Consider `Oc1c(Cl)cc(Cl)c2cccnc12`, for which the Potency was 13.3 µM (active) in [1] and 26.6 µM (active) in experiment [4]. In addition, the Potency entry in [2], in experiment [10], in experiment [6] and in [7] was “inactive” in each case.

Take `O=C(OC[C@H]1O[C@@H](OC(=O)c2cc(O)c(O)c(OC(=O)c3cc(O)c(O)c(O)c3)c2)[C@H](OC(=O)c2cc(O)c(O)c(OC(=O)c3cc(O)c(O)c(O)c3)c2)[C@@H](OC(=O)c2cc(O)c(O)c(OC(=O)c3cc(O)c(O)c(O)c3)c2)[C@@H]1OC(=O)c1cc(O)c(O)c(OC(=O)c2cc(O)c(O)c(O)c2)c1)c1cc(O)c(O)c(OC(=O)c2cc(O)c(O)c(O)c2)c1`: in experiment [1], the Potency was 16.5 µM (active). For the same compound, the activity change, negative = inhibition in experiment [2] is -18.6% [at 23.6 µM]. In addition, the values for the activity, negative = inhibition in [9] and in experiment [5] were -0.544% [at 19 µM] and -8.46% [at 19 µM], respectively. Moreover, the activation in [10] was -3.23% [at 19 µM]; in experiment [6], -3.36% [at 19 µM].

Turning to `ON=C1CCCC1`, the Potency in experiment [1] was 25.2 µM (active); in experiment [5], 63.3 µM (active). The Potency result in experiment [2], in experiment [9], in experiment [6] and in [7] was “inactive” in each case.

As to `CC(C)n1nc(-c2cc3cc(O)ccc3[nH]2)c2c(N)ncnc21`, the Potency in [1] was 1.33 µM (active); in experiment [9], 15 µM (active); in experiment [5] it was 0.211 µM (active). Further, the Potency result in experiment [2], in experiment [10] and in [6] was “inactive” throughout.

Regarding `CC(=O)OCC(C)OC(C)=O` (configuration not stated), the Potency result in experiment [1], in [2], in [3], in [4] and in [7] was “inactive” throughout.

Take `Cc1cc(C2CCCCC2)n(O)c(=O)c1`: the Potency is 9.44 µM (active) in experiment [1], 29.8 µM (active) in [3] and 26.6 µM (active) in [4]. Moreover, the Potency entry in experiment [2] and in experiment [7] was “inactive” in each case.

For the compound `CCCCCCCCCCCCc1ccc(O)cc1`, the Potency in [1] was 54.5 µM (active); in [4] it was 48.6 µM (active); in experiment [5], 54.5 µM (active); in experiment [7], 27.3 µM (active). Also, the Potency result in [2] and in [6] was “inactive” in each case.

As to `Nc1ccccc1O`, the values for the Potency in experiment [1] and in [10] were 60.3 µM (active) and 24 µM (active), respectively. Besides, the Potency result in experiment [2], in experiment [9], in experiment [6] and in experiment [7] was “inactive” in each case.

Take `CC(C)(C)C1CCC(CC2=C(O)c3ccccc3C(=O)C2=O)CC1` (configuration not stated): the Potency result in experiment [1], in experiment [2], in experiment [9], in [10], in experiment [6] and in [7] was “inactive” throughout.

As for `Clc1ccccc1C(c1ccccc1)(c1ccccc1)n1ccnc1`, the Potency in experiment [1] was 27.3 µM (active) and 11.9 µM (active); in experiment [4], 17.2 µM (active); in experiment [5], 5.45 µM (active) and 9.44 µM (active). In addition, the Potency entry in experiment [2], in experiment [6] and in [7] was “inactive” throughout.

For the compound `OCCN1CCN(CC/C=C2/c3ccccc3Sc3ccc(C(F)(F)F)cc32)CC1`, the Potency in experiment [1], in experiment [4] and in [5] was 29.8 µM (active) each time. Also, the Potency entry in [2], in [6] and in experiment [7] was “inactive” throughout.

Turning to `CCCCc1oc2ccc(NS(C)(=O)=O)cc2c1C(=O)c1ccc(OCCCN(CCCC)CCCC)cc1`, the figures for the Potency in experiment [1] and in [4] were 21.1 µM (active) and 18.8 µM (active), respectively. In addition, the Potency result in experiment [2], in experiment [10], in experiment [6] and in experiment [7] was “inactive” in each case.

As for `Cc1[nH]cnc1C[C@H]1CCc2c(C)c3ccccc3n2C1=O`, the results for the Potency in experiment [1], in experiment [9] and in experiment [5] were 47.4 µM (active), 59.6 µM (active) and 23.7 µM (active), respectively. In addition, the Potency entry in [2], in experiment [10], in [6] and in [7] was “inactive” in each case.

With `CC(C)(C)CC(C)(C)c1ccc(O)c(Cc2ccc(Cl)cc2Cl)c1`, the Potency in experiment [1] was 23.7 µM (active); in [4], 29.8 µM (active). Further, the Potency entry in [2], in [10] and in experiment [7] was “inactive” throughout.

On to `COc1ccc(CN2CCN(C(c3ccc(F)cc3)c3ccc(F)cc3)CC2)c(OC)c1OC`, for which the figures for the Potency in experiment [1], in experiment [4] and in experiment [5] were 13.3 µM (active), 26.6 µM (active) and 11.9 µM (active), respectively. Besides, the Potency entry in experiment [2], in [10] and in [6] was “inactive” in each case.

As to `CCN(CC)CCNC(=O)c1c(C)[nH]c(/C=C2\C(=O)Nc3ccc(F)cc32)c1C`, the Potency in experiment [1] is 10.6 µM (active); in [8], 10.6 µM (active); in [3], 10.6 µM (active); in experiment [9], 10.6 µM (active); in experiment [4], 29.8 µM (active). For the same compound, the Potency entry in [10] is “inactive”.

For `CN1CCC(Nc2ncc3ncnc(Nc4ccc(F)c(Cl)c4)c3n2)CC1`, in experiment [1], the Potency was 26.6 µM (active). For the same compound, the Potency entry in experiment [2], in experiment [10], in experiment [5] and in experiment [7] was “inactive” in each case.

On to `C[n+]1ccn(Cc2ccccc2)c1`, for which the Potency entry in [1], in experiment [2], in [4], in experiment [5], in experiment [6] and in experiment [7] was “inactive” each time.

Turning to `Cc1cccc2c1cc1ccc3cccc4ccc2c1c34`, the Potency result in experiment [1], in experiment [2], in experiment [9], in experiment [4], in [5] and in [6] was “inactive” throughout. Further, the Potency in [10] was 15.7 µM (active).

With `Cc1onc(-c2ccccc2Cl)c1C(=O)N[C@@H]1C(=O)N2[C@@H]1SC(C)(C)[C@@H]2C(=O)O`, the Potency entry in experiment [1], in [2], in experiment [4] and in experiment [7] was “inactive” throughout.

Take `CNc1ccc(O)cc1`: the values for the Potency in experiment [1], in experiment [2] and in experiment [4] were 43.2 µM (active), 39.8 µM (active) and 48.5 µM (active), respectively. Moreover, the Potency result in [6] was “inactive”.

On to `CCOC(=O)O[C@]1(C(=O)OCCl)CC[C@H]2[C@@H]3CCC4=CC(=O)C=C[C@]4(C)[C@H]3[C@@H](O)C[C@@]21C`, for which the Potency entry in experiment [1], in [2], in experiment [3], in experiment [4] and in experiment [7] was “inactive” each time.

The values above are taken from PubChem BioAssay (Tox21).
